Experiment in all cases: growth inhibition (% activity, log2 RLU normalised to DMSO / staurosporine); higher = more growth inhibition
Conditions in all cases: 33 µM

In experiment [1] the test system is DIPGX29 (H3.3 K27M diffuse intrinsic pontine glioma line). In short, it runs like this: (§1)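 The growth-inhibition value is the median over replicates. pHGG cell lines and H9-derived neural stem cells on Geltrex-coated 384-well plates received approved drugs by pin tool at a single final concentration of about 33 μM, in triplicate, for 7 days at 37 °C, 5% CO2. CellTiter-Glo luminescence was log2-transformed and normalised per plate to % activity between solvent and positive control wells.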

For experiment [2], the system named is DIPGX37 (H3.3 K27M diffuse intrinsic pontine glioma line). The gist of the method:
as §1

The subject of experiment [3] is DIPGX7 (H3.3 K27M diffuse intrinsic pontine glioma line). The gist of the method: as §1
The subject of experiment [4] is DIPGX9 (diffuse intrinsic pontine glioma line). The gist of the method:
as §1

Experiment [5] deals with HGGX39 (paediatric high-grade glioma line). In short, it runs like this: as §1
In experiment [6] the test system is HGGX6 (H3.3 G34R paediatric high-grade glioma line). The gist of the method: as §1
Experiment [7] has as its system HNSC. In short, it runs like this: as §1
Experiment [8] deals with SUDIPGIV (diffuse intrinsic pontine glioma line)
The gist of the method:
as §1

Experiment [9] concerns SUDIPGVI (diffuse intrinsic pontine glioma line)
In short, it runs like this: as §1

The subject of experiment [10] is SUDIPGXIII (diffuse intrinsic pontine glioma line)
The gist of the method:
as §1

As for `CC(COc1ccccc1)N(CCCl)Cc1ccccc1` (stereo not given), the growth inhibition in [1] is -2.73%; in experiment [2] it was -0.547%; in [3], 0.876%; in [4], -1.7%; in [5], -4.31%; in experiment [6], -3.53%. Further, the growth inhibition was 41.4% in experiment [7], -2.44% in experiment [8], -7.02% in experiment [9] and 1.89% in experiment [10].

Regarding `COc1ccc(CN(CCN(C)C)c2ccccn2)cc1`, the growth inhibition is -4.36% in experiment [1]; -0.213% in experiment [2]; -2.04% in experiment [3]; -0.968% in [4]; 2.69% in experiment [5]; -3.48% in experiment [6]. The growth inhibition in [7] was -2.01%; in experiment [8] it was -2.03%; in experiment [9] it was -1.61%; in experiment [10], 0.98%.

As for `CC(C)(C)C(=O)OCOP(=O)(COCCn1cnc2c(N)ncnc21)OCOC(=O)C(C)(C)C`, the growth inhibition came to 7.13% in experiment [1]; 8.8% in experiment [2]; 8.24% in experiment [3]; 19.5% in experiment [4]; 11.8% in experiment [5]; 7.96% in [6]. Also, the growth inhibition turned out to be 47.8% in [7], 13.4% in [8], 2.68% in [9] and 3.59% in experiment [10].

Regarding `CCCCCCCCCCCCCCCC[N+](C)(C)CCN(Cc1ccc(OC)cc1)c1ncccn1`, the growth inhibition was 59.2% in experiment [1]; 55.6% in experiment [2]; 57.6% in experiment [3]; 55.3% in experiment [4]; 59.2% in [5]; 62% in experiment [6]. The growth inhibition in [7] was determined as 57.8%; in experiment [8] it was 57.6%; in experiment [9], 56.7%; in experiment [10], 42.9%.

Turning to `CC[C@@]1(O)C(=O)OCc2c1cc1n(c2=O)Cc2cc3c(CN(C)C)c(O)ccc3nc2-1`, the growth inhibition in experiment [1] worked out at 12.9%; in [2], 21.8%; in experiment [3], 37.9%; in [4] it was 51.6%; in experiment [5], 40.2%; in experiment [6] it was 17.2%. Further, the growth inhibition in experiment [7] was 53.9%; in [8] it was 48.4%; in [9] it was 7.54%; in experiment [10], 4.79%.

As to `COC(=O)Nc1nc2cc(C(=O)c3ccc(F)cc3)ccc2[nH]1`, the growth inhibition was 5.17% in [1]; 7.48% in experiment [2]; 3.54% in experiment [3]; 6.48% in [4]; -0.271% in [5]; 3.94% in experiment [6]. In addition, the growth inhibition in experiment [7] was 63.6%; in [8], -1.42%; in experiment [9] it was 0.822%; in experiment [10], 5.19%.

With `CCOC(=O)N1CCC(=C2c3ccc(Cl)cc3CCc3cccnc32)CC1`, the growth inhibition in experiment [1] was found to be 2.36%; in experiment [2] it was 3.66%; in experiment [3], 1.58%; in [4] it was 1.03%; in [5] it was 1.57%; in [6], 1.37%. Also, the growth inhibition in experiment [7] was determined as 5.38%; in experiment [8] it was 3.97%; in experiment [9], 1.47%; in experiment [10], 0.514%.

For `C[C@H]1[C@H](NC(=O)/C(=N\OC(C)(C)C(=O)O)c2csc(N)n2)C(=O)N1S(=O)(=O)O`, the growth inhibition in [1] was 1.82%; in experiment [2], 1.51%; in experiment [3] it was 2.55%; in experiment [4], 1.75%; in [5], 2.62%; in [6], 1.95%. Further, the growth inhibition in [7] was determined as 1.91%; in experiment [8] it was 1.35%; in [9] it was 3.09%; in [10] it was 1.38%.

With `C=CCc1cc(OC)c(O)c(C(=O)NCCO)c1`, the growth inhibition in experiment [1] was -2.1%; in experiment [2] it was 0.086%; in experiment [3], -1.32%; in [4] it was 0.81%; in experiment [5], -1.9%; in experiment [6], -0.129%. Further, the growth inhibition in [7] is -0.87%; in experiment [8] it was -1.83%; in experiment [9], 0.104%; in experiment [10], -0.0438%.

With `CCCCCOC(=O)Nc1nc(=O)n([C@@H]2O[C@H](C)[C@@H](O)[C@H]2O)cc1F`, the growth inhibition in experiment [1] is -0.544%; in experiment [2], 1.13%; in experiment [3] it was 0.087%; in experiment [4], 0.193%; in [5], 1.46%; in experiment [6], 0.0555%. Moreover, the growth inhibition in experiment [7] is -0.694%; in [8] it was -0.463%; in experiment [9], 0.998%; in [10] it was 1.54%.

(Values after the supplement of paper PMC8253809.)
